Measured values as given in PubChem BioAssay (NCI).
The panel holds about 83,000 compounds, 20% with a hit somewhere; the sample as a whole holds those more often.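 In brief: 96-well plates, 48 h treatment, single concentration, percent growth endpoint.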 A number with no mark means an inactive call. Activity calls are given as the source filed them. The calls were made as follows: active = growth percent below 10; inactive = the rest.

Legend:
Assay in all cases: NCI-60 one-dose screen, 48 h (100 = growth as untreated, 0 = no growth, -100 = all killed)
Conditions in all cases: 10 µM unless noted
HCT-15 colon = test system: HCT-15 colon
HT29 colon = test system: HT29 colon
SNB-75 CNS = test system: SNB-75 CNS
SNB-19 CNS = test system: SNB-19 CNS
U251 CNS = test system: U251 CNS
PC-3 prostate = test system: PC-3 prostate
SK-MEL-5 melanoma = test system: SK-MEL-5 melanoma
UACC-62 melanoma = test system: UACC-62 melanoma
SK-MEL-28 melanoma = test system: SK-MEL-28 melanoma
LOX IMVI melanoma = test system: LOX IMVI melanoma

SMILES	growth (HCT-15 colon)	growth (HT29 colon)	growth (SNB-75 CNS)	growth (SNB-19 CNS)	growth (U251 CNS)	growth (PC-3 prostate)	growth (SK-MEL-5 melanoma)	growth (UACC-62 melanoma)	growth (SK-MEL-28 melanoma)	growth (LOX IMVI melanoma)
COc1ccc(-c2nnc(N3CCN(C(=O)CN4CCN(c5ccc(OC)cc5)CC4)CC3)nc2-c2ccc(OC)cc2)cc1	-40.9% (active)	4.12% (active)	65.7%	96.1%	4.4% (active)	-96.4% (active)	-50.2% (active)	-48.2% (active)	-84.1% (active)	–
COC(=O)CCc1cc(O)c2c(c1)[C@@H](C(=O)OC)[C@H](c1ccc(O)c(O)c1)O2	50.3%	95%	71.2%	74.9%	71%	85.5%	76.4%	66%	73.8%	–
O=C(CCCCCCCCC(=O)Nc1cccc(C2=NCCN2)c1)Nc1cccc(C2=NCCN2)c1	102%	82.3%	110%	102%	91.7%	84.9%	98.2%	105%	92.8%	–
Cc1cc(C)n(-c2nc(-c3cccs3)c(C#N)c(=O)[nH]2)n1	71.1%	100%	89.2%	96.3%	90.8%	94.2%	102%	94.8%	99.8%	–
Nc1cc(N)nc(SCC(=O)O)n1	110%	85.1%	100%	100%	93.4%	89.9%	99.8%	99.1%	106%	–
O=C1Nc2ccccc2C12C=C(c1ccccc1)Nc1c2c(-c2ccccc2)nn1-c1ccccc1 (configuration not stated)	53.4%	46.1%	71%	64.3%	41.6%	32.2%	68.4%	91.9%	82.2%	–
O=C1NC(c2ccc(F)cc2)N=C2C(c3ccccc3)=NOC12 (configuration not stated)	103%	98.7%	101%	103%	101%	104%	105%	102%	115%	–
C=C1C(=O)O[C@H]2[C@H]1CC/C(COC(=O)c1c[nH]c3ccccc13)=C\CC[C@@]1(C)O[C@@H]21	-69.5% (active)	-59.8% (active)	-2.2% (active)	-40.3% (active)	-81.2% (active)	-52.1% (active)	-98.2% (active)	-69.1% (active)	-63.8% (active)	–
CCCCn1c(=O)c(/C=C/C(=O)/C=C/c2ccc(OC)cc2)cc2cc(Cl)ccc21	27.5%	9.75% (active)	84.9%	47.5%	-13.4% (active)	39.5%	78.9%	76.2%	115%	–
C=C1C(=O)O[C@H]2[C@H]1CC/C(COC(=O)CCCCCCCC(=O)OC/C1=C/CC[C@@]3(C)O[C@H]3[C@H]3OC(=O)C(=C)[C@@H]3CC1)=C\CC[C@@]1(C)O[C@@H]21	-4.93% (active)	-8.08% (active)	68%	55%	32.3%	15.2%	17.5%	-10.2% (active)	20.7%	–
Cc1c(O)c(=O)ccn1-c1nc2ccccc2s1	38.2%	93.8%	95.7%	110%	84.1%	90.4%	96.2%	98.3%	107%	–
O=C1C(Cl)=C(NCCCN(CCCNC2=C(Cl)C(=O)c3ccccc3C2=O)C2=C(Cl)C(=O)c3ccccc3C2=O)C(=O)c2ccccc21	37.1%	12.4%	104%	72.9%	37.4%	47%	-59.1% (active)	17.9%	71.7%	–
c1ccc(-c2n(Cc3ccc4ccccc4n3)cc[n+]2Cc2ccc3ccccc3n2)cc1	102%	22.8%	42.6%	8.24% (active)	14.7%	27%	-73.4% (active)	-10.3% (active)	24.5%	–
C=C(C)[C@@H]1CC[C@]2(C(=O)N3CCN(C)CC3)CC[C@]3(C)[C@H](CC[C@@H]4[C@@]5(C)C/C(=C/c6ccco6)C(=O)C(C)(C)[C@@H]5CC[C@]43C)[C@@H]12	46.6%	25.8%	68%	80.1%	60.9%	37.2%	68.9%	76.1%	55.7%	–
O=C(Nc1ccc2ncnc(Nc3cccc(C(F)(F)F)c3)c2c1)c1cccs1	38.9%	18%	89.2%	40.1%	17%	20.9%	61.1%	67.5%	89.1%	65.5%
CCO/C=N/S(=O)(=O)c1cc2c(cc1Cl)NC=NS2(=O)=O	107%	97.4%	106%	103%	95.4%	92.3%	102%	104%	120%	–
C=C1C(=O)O[C@H]2[C@H]1CC/C(COC(=O)N1CCC[C@H]1C(=O)Nc1ccc(OC)c(C(N)=O)c1O)=C\CC[C@@]1(C)O[C@@H]21	59.6%	-8.09% (active)	84%	60.5%	51.6%	74.4%	63.7%	34.5%	49.4%	–
CCOC(=O)c1c(C)nc2c(c1N)CC(=O)N2CCc1ccccc1	17.2%	6.02% (active)	80.1%	22.4%	31.8%	17.3%	3.27% (active)	32.1%	39.9%	–
Cc1nccc2c3ccc(OCc4cn(-c5ccc(Cl)cc5)nn4)cc3n(CC(C)C)c12	18.7%	1.3% (active)	55.8%	–	26.9%	17.4%	-78.3% (active)	24.2%	–	3.05% (active)
O=C(Nc1ccc(N=Cc2ccccc2O)cc1)NC1C=c2ccccc2=CC1 (configuration not stated)	100%	104%	86.3%	100%	93.2%	104%	98.7%	92.7%	99.8%	–
C[C@H]1[C@H](C)CC[C@]2(C(=O)OCCOCCOCC[P+](c3ccccc3)(c3ccccc3)c3ccccc3)CC[C@]3(C)C(=CC[C@@H]4[C@@]5(C)CC[C@H](OC(=O)C(Cl)Cl)C(C)(C)[C@@H]5CC[C@]43C)[C@H]12	17.1%	3.81% (active)	19.7%	20.4%	11.3%	5.1% (active)	-97.7% (active)	-23.9% (active)	30%	–
Cc1cc(NC(=O)CNc2nc(Oc3ccc(F)cc3)nc(-c3ccc(F)cc3)n2)ccc1Cl	102%	94%	87.8%	100%	98.4%	89.1%	99.1%	97.5%	109%	–
CCCCOc1nc2ccc(C)cc2cc1/C=C/C(=O)/C=C/c1ccc2c(c1)OCO2	97.8%	63.6%	97.1%	92.9%	48.4%	72.4%	77.6%	75.6%	109%	–
Cc1cccc(C)c1NC(=O)CN(CC(C)C)CC(O)COc1ccccc1 (configuration not stated)	90.7%	85.5%	86.6%	108%	99.7%	86.3%	95.5%	83.9%	109%	–
COc1ccc(-n2nc(C(=O)NCC(=O)O)nc2-c2ccccc2)cc1	113%	98.7%	103%	–	107%	103%	100%	102%	–	94.1%
OCCNc1nc(NCCO)nc(Nc2ccc(C3=NN(c4ccc(Cl)cc4)C(c4ccc(Cl)cc4)C3)cc2)n1 (configuration not stated)	48.4%	30.5%	51.1%	78.1%	43%	32.8%	78.2%	77.9%	54.4%	28.2%
C=C1C(=O)O[C@H]2[C@H]1CC/C(COC(=O)CCCCC(=O)OC/C1=C/CC[C@@]3(C)O[C@H]3[C@H]3OC(=O)C(=C)[C@@H]3CC1)=C\CC[C@@]1(C)O[C@@H]21	18.1%	40.1%	79.2%	89.9%	81.4%	68.6%	77.9%	48.3%	76.8%	–
COc1ccc(/C=C/C(=O)/C=C(/C=C/c2ccc(OC)c(OC)c2)OB(F)F)cc1OC	0.848% (active)	3% (active)	76.8%	–	8.37% (active)	31.5%	56.6%	52.6%	29.6%	5.12% (active)
